These results are taken from PubChem BioAssay (Tox21).

Several values for one entry are separate records, joined by “and”; a condition that tells them apart may be missing. Equal values may be shown once. Records with an inconclusive call do not appear. More than one record can exist for a structure, and the calls need not agree. Activity calls are given as the source filed them. Unless noted, the call rests on the fitted dose curve; in most records, active means well fitted curve in the direction sought with a large enough effect in the repeat runs; inconclusive means weak or mixed curves; inactive means no such curve, though single readings can be large; an effect the other way counts as inactive or inconclusive.

Experiment [1] concerns the target Estrogen receptor beta (Homo sapiens) (UniProt Q92731). The experiment can be described thus: qHTS assay to identify small molecule agonists of the estrogen receptor beta (ER-beta) signaling pathway (AID 1259377; active means well fitted activation curve with a large enough effect in the signal ratio in the repeat runs, not every such curve was filed as active; the % refers to the signal ratio). An outline of the steps:
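Agonist mode cell assay in GripTite HEK293T cells expressing an ER-beta fusion that drives beta-lactamase from an Upstream Activator Sequence; 16 hr compound exposure at 37C, then 2 h LiveBLAzer B/G FRET substrate at room temperature, fluorescence read-out.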

Experiment [2] in a line: qHTS assay to identify small molecule agonists of the estrogen receptor beta (ER-beta) signaling pathway - cell viability counter screen (AID 1259380). Further: nearly all actives have a fitted effect of over 30% in size. Further: potency means the concentration at half of the fitted maximal effect. The gist of the method:
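Compounds dissolved in DMSO were pin-transferred onto ER-beta-UAS-bla HEK293T cells that had settled 6 hr, and exposure ran 16 hr at 37C. Following the reporter read, CellTiter-Glo luminescence after 30 min at room temperature indicated cytotoxicity.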
For orientation: In qHTS, concentration-response curves come from the screen itself.

A short description of experiment [3]: qHTS assay to identify small molecule antagonists of the estrogen receptor beta (ER-beta) signaling pathway - cell viability counter screen (AID 1259382). Further: nearly all actives have a fitted effect of over 55% in size. Further: potency means the concentration at half of the fitted maximal effect.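 On activity change, negative = cytotoxicity: HEK293T cells carrying ER-beta-UAS-bla reporter stimulated with estradiol; series mostly up to about 92 µM.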 An outline of the steps: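 CellTiter-Glo ATP luminescence measured after the LiveBLAzer read in the same wells; ER-beta-UAS-bla HEK293T cells, 16 hr compound treatment with 1nM 17-beta-estradiol agonist at 37C, 5% CO2.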

Experiment [4] deals with Estrogen receptor (Homo sapiens) (UniProt P03372). The experiment can be described thus: qHTS assay to identify small molecule agonists of the estrogen receptor alpha (ER-alpha) signaling pathway in the presence of an antagonist (AID 1259383; calls by dose curve; further: nearly all actives have a fitted effect of over 15% in size; further: potency means the concentration at half of the fitted maximal effect; on activation: top concentration of the series differs between compounds). An outline of the steps: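 Luminescent ERE-luciferase reporter, VM7Luc4E2 cells (endogenous ER-alpha); 10.0nM ICI-182,780 final; 15-point compound titration; 22hr at 37C; ONE-Glo, 30min RT.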
Chain of Estrogen receptor (Homo sapiens) (P03372 whole entry, looked up): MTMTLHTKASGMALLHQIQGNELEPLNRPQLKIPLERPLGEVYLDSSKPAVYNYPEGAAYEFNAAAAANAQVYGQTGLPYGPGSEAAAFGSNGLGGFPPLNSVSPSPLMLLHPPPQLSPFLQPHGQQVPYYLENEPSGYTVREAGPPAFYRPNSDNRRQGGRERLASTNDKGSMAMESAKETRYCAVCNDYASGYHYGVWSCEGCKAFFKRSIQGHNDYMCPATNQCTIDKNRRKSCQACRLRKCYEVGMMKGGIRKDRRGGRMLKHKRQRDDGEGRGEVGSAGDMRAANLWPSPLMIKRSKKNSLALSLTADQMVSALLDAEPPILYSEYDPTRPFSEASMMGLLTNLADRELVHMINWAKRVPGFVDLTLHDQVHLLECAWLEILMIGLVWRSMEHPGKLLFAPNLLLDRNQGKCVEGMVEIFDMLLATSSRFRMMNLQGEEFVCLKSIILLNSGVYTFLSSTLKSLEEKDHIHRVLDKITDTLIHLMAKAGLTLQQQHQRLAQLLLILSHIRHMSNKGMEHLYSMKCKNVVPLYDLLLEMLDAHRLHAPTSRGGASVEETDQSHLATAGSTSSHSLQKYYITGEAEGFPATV

The nature of experiment [5]: qHTS assay to identify small molecule agonists or antagonists of the thyroid stimulating hormone receptor (TSHR) signaling pathway - wild type cell line counter screen (AID 1259384; calls by dose curve). An outline of the steps: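 Wild-type HEK293 cells were plated 18 h at 37 C/5% CO2, pin-dosed with compound plus Ro20-1724 medium, held 30 min at room temperature, then given cAMP-d2 and anti-cAMP-cryptate; fluorescence was read after 1 h. Fifteen concentrations, triplicate.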

Experiment [6] deals with Thyrotropin receptor (Homo sapiens) (UniProt P16473). In words: qHTS assay to identify small molecule antagonists of the thyroid stimulating hormone receptor (TSHR) signaling pathway (AID 1259385; calls by dose curve; further: nearly all actives have a fitted effect of over 20% in size; further: potency means the concentration at half of the fitted maximal effect). An outline of the steps: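 TSHR-HEK293 cells were plated and held 18 h at 37C/5% CO2, then given compound plus Ro20-1724 and stimulated with TSH at 1.5 ng/mL final. After 30 min at room temperature, cAMP was detected with cAMP-d2/anti-cAMP-cryptate (1 h) by fluorescence.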
Chain of Thyrotropin receptor (Homo sapiens) (P16473 whole entry, looked up): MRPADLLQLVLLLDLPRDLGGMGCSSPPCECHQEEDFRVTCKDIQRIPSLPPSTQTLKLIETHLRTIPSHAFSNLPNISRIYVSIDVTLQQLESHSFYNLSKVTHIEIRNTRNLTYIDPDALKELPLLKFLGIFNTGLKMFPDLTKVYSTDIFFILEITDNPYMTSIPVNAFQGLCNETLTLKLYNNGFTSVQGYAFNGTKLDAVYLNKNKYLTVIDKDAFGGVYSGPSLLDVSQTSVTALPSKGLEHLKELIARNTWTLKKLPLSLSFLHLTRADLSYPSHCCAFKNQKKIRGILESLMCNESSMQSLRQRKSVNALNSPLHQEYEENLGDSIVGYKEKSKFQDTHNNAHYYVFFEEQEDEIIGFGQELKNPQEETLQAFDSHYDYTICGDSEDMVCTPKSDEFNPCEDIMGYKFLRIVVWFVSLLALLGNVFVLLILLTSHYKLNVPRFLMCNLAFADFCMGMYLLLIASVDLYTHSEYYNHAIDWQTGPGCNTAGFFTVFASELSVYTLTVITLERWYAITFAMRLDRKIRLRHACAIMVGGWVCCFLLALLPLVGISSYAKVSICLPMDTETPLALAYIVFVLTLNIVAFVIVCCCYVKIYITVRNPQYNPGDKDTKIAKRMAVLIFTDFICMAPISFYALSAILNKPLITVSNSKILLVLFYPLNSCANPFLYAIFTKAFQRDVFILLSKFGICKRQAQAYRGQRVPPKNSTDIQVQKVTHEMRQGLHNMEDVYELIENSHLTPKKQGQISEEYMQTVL

Experiment [7] in a line: qHTS assay to identify small molecule agonists of the estrogen receptor alpha (ER-alpha) signaling pathway in the presence of an antagonist - cell viability counter screen (AID 1259386).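 Further: cells exposed to compounds for 22 h at 37 °C before the viability read; nearly all actives have a fitted effect of over 30% in size.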 Further: potency means the concentration at half of the fitted maximal effect. On activity change, negative = cytotoxicity: series mostly up to about 92 µM. The gist of the method: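 Using estrogen-depleted VM7Luc4E2 cells, the 15-concentration compound series was applied together with 10.0nM ICI-182,780 and incubated 22hr at 37C/5% CO2. Cell viability was then scored by CellTiter-Fluor.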

The nature of experiment [8]: qHTS assay to identify small molecule agonists of the androgen receptor (AR) signaling pathway in the presence of an antagonist - cell viability counter screen (AID 1259379). Further: nearly all actives have a fitted effect of over 25% in size. Further: potency means the concentration at half of the fitted maximal effect.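 On activity change, negative = cytotoxicity: MDA-kb2 human breast cancer cells carrying an MMTV luciferase reporter; series mostly up to about 92 µM.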 The gist of the method:
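Each compound was tested at 15 concentrations on MDA-kb2 cells in the presence of 3.0uM nilutamide. Viability was measured by CellTiter-Fluor fluorescence after a 16 hr incubation at 37C in a CO2-free atmosphere.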

Experiment [9] addresses Androgen receptor (Homo sapiens) (UniProt P10275). In words: qHTS assay to identify small molecule agonists of the androgen receptor (AR) signaling pathway in the presence of an antagonist (AID 1259381; calls by dose curve; further: nearly all actives have a fitted effect of over 15% in size). An outline of the steps:
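Plated MDA-kb2 cells (3,000/well) were pre-incubated 5hr, given nilutamide (3.0uM final) or buffer, then dosed with compounds in DMSO at 15 concentrations. Luciferase activity was quantified by luminescence after 16hr at 37C.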
On the % scale 0 is the no-effect control and ±100 the full control effect.

Chain of Androgen receptor (Homo sapiens) (P10275 whole entry, looked up): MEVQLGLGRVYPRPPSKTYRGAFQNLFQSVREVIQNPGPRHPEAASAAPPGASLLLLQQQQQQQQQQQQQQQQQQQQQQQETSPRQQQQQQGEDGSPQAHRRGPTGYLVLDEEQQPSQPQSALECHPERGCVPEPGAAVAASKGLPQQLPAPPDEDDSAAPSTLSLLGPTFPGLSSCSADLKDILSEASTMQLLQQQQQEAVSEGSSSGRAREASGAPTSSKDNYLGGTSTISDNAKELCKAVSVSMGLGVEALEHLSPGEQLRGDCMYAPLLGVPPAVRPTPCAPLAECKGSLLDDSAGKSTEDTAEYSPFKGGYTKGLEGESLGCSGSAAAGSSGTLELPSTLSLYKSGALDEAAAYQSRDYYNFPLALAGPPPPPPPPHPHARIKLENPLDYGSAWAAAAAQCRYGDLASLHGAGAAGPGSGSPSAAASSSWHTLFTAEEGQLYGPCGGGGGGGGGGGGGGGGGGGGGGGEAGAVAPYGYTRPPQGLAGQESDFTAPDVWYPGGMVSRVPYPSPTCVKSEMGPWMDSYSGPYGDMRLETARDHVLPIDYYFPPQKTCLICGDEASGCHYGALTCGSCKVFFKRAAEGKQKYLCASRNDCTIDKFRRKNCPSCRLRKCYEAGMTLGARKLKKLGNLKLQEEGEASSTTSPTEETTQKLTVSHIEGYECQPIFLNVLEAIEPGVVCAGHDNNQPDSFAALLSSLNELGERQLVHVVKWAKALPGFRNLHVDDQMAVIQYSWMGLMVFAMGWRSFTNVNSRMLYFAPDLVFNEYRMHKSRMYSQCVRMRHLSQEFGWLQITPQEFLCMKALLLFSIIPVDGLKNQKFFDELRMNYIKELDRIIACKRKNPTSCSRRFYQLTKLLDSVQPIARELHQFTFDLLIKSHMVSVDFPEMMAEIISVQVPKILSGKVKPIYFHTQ
Chain of Estrogen receptor beta (Homo sapiens) (Q92731 whole entry, looked up, the tested form may be a part): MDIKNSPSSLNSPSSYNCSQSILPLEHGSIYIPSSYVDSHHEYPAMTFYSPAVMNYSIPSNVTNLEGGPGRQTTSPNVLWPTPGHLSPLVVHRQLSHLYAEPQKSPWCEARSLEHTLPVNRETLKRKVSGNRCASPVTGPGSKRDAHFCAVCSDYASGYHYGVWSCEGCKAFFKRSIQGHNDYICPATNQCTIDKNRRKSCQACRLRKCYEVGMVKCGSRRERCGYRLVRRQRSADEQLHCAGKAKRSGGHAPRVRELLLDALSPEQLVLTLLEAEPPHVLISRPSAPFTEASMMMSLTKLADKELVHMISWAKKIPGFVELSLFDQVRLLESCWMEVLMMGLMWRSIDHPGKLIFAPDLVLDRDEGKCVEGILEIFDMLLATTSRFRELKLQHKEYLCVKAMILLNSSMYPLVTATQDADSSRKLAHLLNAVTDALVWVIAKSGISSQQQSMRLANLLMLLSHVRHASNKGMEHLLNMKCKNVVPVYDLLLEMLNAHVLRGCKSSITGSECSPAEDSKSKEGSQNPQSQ

Turning to `O=C1Nc2ccccc2C1(c1ccc(O)cc1)c1ccc(O)cc1`, the call in [1] was inactive. Besides, the Potency result in [2], in experiment [3], in experiment [4], in experiment [5] and in experiment [6] was “inactive” throughout. Also, in [7], the Potency was 1.37 µM (active) and 944 nM (active).
`Cc1c(O)cccc1C(=O)N[C@@H](CSc1ccccc1)[C@H](O)CN1C[C@H]2CCCC[C@H]2C[C@H]1C(=O)NC(C)(C)C`: the Potency in [8] was 53 µM (active) and 23.7 µM (active); in [2] it was 23.7 µM (active) and 18.8 µM (active); in experiment [3], 16.8 µM (active) and 23.7 µM (active); in [7], 29.8 µM (active) and 11.9 µM (active). Moreover, the Potency entry in [9], in [5] and in experiment [6] was “inactive” each time.
With `c1ccc2c(c1)CCCC2C1=NCCN1` (stereo not drawn), the Potency entry in experiment [8], in experiment [2], in [3], in experiment [4], in experiment [6] and in experiment [7] was “inactive” in each case.
As for `CC[C@@H](N)CO`, the Potency result in experiment [8], in experiment [2], in experiment [3], in experiment [4], in experiment [5] and in experiment [6] was “inactive” throughout. For the same molecule, the Potency entry in experiment [7] is “inactive”.
Take `Cc1cc(Cc2cc(C)cc(C(C)(C)C)c2O)c(O)c(C(C)(C)C)c1`: the Potency in experiment [8] was 61.4 µM (active) and 68.6 µM (active); in experiment [2], 13.8 µM (active) and 21.7 µM (active); in experiment [3], 17.3 µM (active) and 21.7 µM (active). For the same molecule, the Potency entry in experiment [4] and in [6] was “inactive” each time.
As for `CNC1(C)C2CCC(C2)C1(C)C` (stereo not drawn), the Potency entry in experiment [8], in experiment [2] and in [3] was “inactive” in each case.
Regarding `CCN(CC)CCOc1ccc(/C(=C(\Cl)c2ccccc2)c2ccccc2)cc1`, the Potency in experiment [8] is 44.2 µM (active) and 29.8 µM (active); in [2] it was 49.6 µM (active) and 29.8 µM (active); in experiment [3], 44.2 µM (active) and 29.8 µM (active); in experiment [6] it was 29.8 µM (active). The Potency entry in experiment [9] and in experiment [7] was “inactive” in each case.
As for `O=C(O)c1cccc(C(=O)O)c1`, the Potency result in experiment [8], in experiment [2], in experiment [3], in experiment [4], in experiment [6] and in [7] was “inactive” each time.
Regarding `CCOc1ccc2c(c1)C(C)=CC(C)(C)N2`, the Potency entry in experiment [8], in [2], in experiment [9], in [3], in experiment [4] and in experiment [5] was “inactive” in each case. Moreover, the Potency entry in experiment [6] and in [7] was “inactive” each time.
As for `CC(=O)O[C@]1(C(C)=O)CC[C@H]2[C@@H]3C[C@H](C)C4=CC(=O)CC[C@]4(C)[C@H]3CC[C@@]21C`, the Potency result in experiment [8], in [2], in [3], in experiment [4], in experiment [5] and in [6] was “inactive” throughout. Also, in [7], the Potency result is “inactive”.
For the molecule `Cc1ccc(-c2cc(C(F)(F)F)nn2-c2ccc(S(N)(=O)=O)cc2)cc1`, the Potency result in experiment [8], in experiment [9], in experiment [4], in [5], in [6] and in experiment [7] was “inactive” throughout. In addition, the Potency in [2] is 60.9 µM (active) and 34.4 µM (active) and inactive; in experiment [3] it was 61.1 µM (active) and inactive.
Consider `O=C(OCc1ccccc1)c1ccc(O)cc1`, for which the Potency entry in experiment [8], in [2], in experiment [3], in [6] and in experiment [7] was “inactive” throughout. Besides, the Potency in experiment [4] was 30.6 µM (active) and 29.8 µM (active).
On to `Oc1c(Cl)cc(Cl)cc1Sc1cc(Cl)cc(Cl)c1O`, for which the molecule was called inactive in [1]. Further, the Potency in [2] is 54.6 µM (active) and 61.1 µM (active); in [3], 30.7 µM (active) and 54.5 µM (active). In addition, the Potency result in experiment [4] and in experiment [6] was “inactive” in each case.
Consider `CCN1CCCC1CNC(=O)c1cc(S(=O)(=O)CC)c(N)cc1OC` (stereo not drawn), for which the Potency result in experiment [8], in experiment [2], in experiment [3], in experiment [4], in experiment [5] and in experiment [6] was “inactive” throughout. In addition, the Potency entry in experiment [7] was “inactive”.
`Cc1cc(C2(c3cc(C)c(O)cc3C)OS(=O)(=O)c3ccccc32)c(C)cc1O`: the Potency in experiment [8] was 54.5 µM (active) and 27.3 µM (active); in experiment [4] it was 43.3 µM (active) and inactive; in experiment [7], 30.6 µM (active) and 21.7 µM (active). For the same molecule, the Potency result in experiment [2], in experiment [3], in [5] and in experiment [6] was “inactive” each time.
For the molecule `CCc1cc(C(C)(C)C)c(O)c(C(C)(C)C)c1`, the Potency entry in [8], in experiment [2], in [3], in experiment [5], in experiment [6] and in experiment [7] was “inactive” each time.
Regarding `CC[C@]1(O)C[C@@H]2CN(CCc3c([nH]c4ccccc34)[C@@](C(=O)OC)(c3cc4c(cc3OC)N(C)[C@H]3[C@@](O)(C(=O)OC)[C@H](OC(C)=O)[C@]5(CC)C=CCN6CC[C@]43[C@@H]65)C2)C1`, the Potency result in experiment [8], in experiment [2], in experiment [3], in experiment [5] and in experiment [6] was “inactive” in each case. In addition, the Potency in [7] was 10.6 µM (active).
As for `O=C(O)c1cn(-c2ccc(F)cc2)c2cc(N3CCNCC3)c(F)cc2c1=O`, the Potency result in [8], in experiment [2], in experiment [3], in [5], in [6] and in experiment [7] was “inactive” each time.
Turning to `COc1ccc(CCN2CCC(Nc3nc4ccccc4n3Cc3ccc(F)cc3)CC2)cc1`, the Potency in [8] was 17.6 µM (active) and 21.1 µM (active); in experiment [2], 9.9 µM (active) and 23.7 µM (active); in [3], 9.9 µM (active) and 21.1 µM (active); in [6], 31.3 µM (active) and inactive; in [7], 39.4 µM (active) and inactive.
`CC(COc1ccccc1)N(CCCl)Cc1ccccc1` (stereo not drawn): the Potency is 55 µM (active) and 61.1 µM (active) in [8]; 54.5 µM (active) in [2]. The Potency entry in experiment [3], in experiment [6] and in experiment [7] was “inactive” in each case.
For `NC(Cc1ccc(Cl)cc1)C(=O)O` (stereo not drawn), the activity change, negative = cytotoxicity in [8] is 4.35% [at 0.35 µM] (inactive); in [2], -2.17% [at 0.349 µM] (inactive); in experiment [3], -0.284% [at 0.349 µM] (inactive); in experiment [7], 2.8% [at 0.349 µM] (inactive). Also, in [5], the cAMP activity change is -3.62% [at 0.349 µM, stronger effect = higher value] (inactive). Further, the activity change, negative = inhibition in [6] is 0.481% [at 0.349 µM] (inactive).
For the molecule `O=S(=O)(O)c1ccc2nc(-c3ccccc3)[nH]c2c1`, the Potency entry in [8], in experiment [6] and in experiment [7] was “inactive” throughout. For the same molecule, the Potency in experiment [2] is 23.2 µM (active); in [3], 32.7 µM (active).
`CC(C)(C)NC(=O)[C@@H]1CN(Cc2cccnc2)CCN1C[C@@H](O)C[C@@H](Cc1ccccc1)C(=O)N[C@H]1c2ccccc2C[C@H]1O`: the Potency entry in experiment [8], in experiment [2], in [3] and in [7] was “inactive” each time.
